Several values for one entry are separate records, joined by “and”; a condition that tells them apart may be missing. Equal values may be shown once. Records with an inconclusive call do not appear. A call without a number means that no potency is given here. Where a structure was tested more than once in an assay, its records may differ in their call. Activity calls are given as the source filed them. Unless noted, the call rests on the fitted dose curve.
Potency means the concentration at half of the fitted maximal effect.

The target of the first test is Peroxisome proliferator-activated receptor gamma (Homo sapiens) (UniProt P37231). Nature of the test: qHTS assay to identify small molecule antagonists of the peroxisome proliferator-activated receptor gamma (PPARg) signaling pathway (AID 743191). Further: nearly all actives have a fitted effect of over 30% in size. To be noted: HEK293H PPARg-UAS-bla, beta-lactamase ratio, antagonist, 17 h; series mostly up to 62.6 µM. A digest of the protocol: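 GeneBLAzer PPARg UAS-bla HEK293H cells, 5 h post-plating, exposed to compounds 17 h at 37C. LiveBLAzer B/G FRET substrate added for 1 h at room temperature; beta-lactamase reporter read by fluorescence intensity.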
Chain of Peroxisome proliferator-activated receptor gamma (Homo sapiens) (P37231 whole entry, looked up): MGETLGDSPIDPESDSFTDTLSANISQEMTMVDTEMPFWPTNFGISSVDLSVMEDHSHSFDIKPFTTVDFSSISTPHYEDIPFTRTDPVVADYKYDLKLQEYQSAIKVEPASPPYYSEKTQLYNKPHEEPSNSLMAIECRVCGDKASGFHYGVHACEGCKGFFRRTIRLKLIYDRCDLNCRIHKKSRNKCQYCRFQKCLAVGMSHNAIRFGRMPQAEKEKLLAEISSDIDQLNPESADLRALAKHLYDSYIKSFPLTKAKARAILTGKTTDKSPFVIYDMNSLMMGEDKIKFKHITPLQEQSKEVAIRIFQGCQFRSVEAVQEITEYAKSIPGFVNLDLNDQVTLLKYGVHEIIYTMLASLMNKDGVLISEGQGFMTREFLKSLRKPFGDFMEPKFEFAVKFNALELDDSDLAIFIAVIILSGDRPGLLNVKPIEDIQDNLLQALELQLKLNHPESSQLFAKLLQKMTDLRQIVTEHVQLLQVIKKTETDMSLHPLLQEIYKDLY
`CCCCOCCOCCO`: the Potency result was “inactive”.
In the case of `O=c1oc(=O)c2cc3c(=O)oc(=O)c3cc12`, the Potency result was “inactive”.
Regarding `CN1C(C(=O)Nc2ccccn2)=C(O)c2ccccc2S1(=O)=O`, the Potency entry was “inactive”.
Turning to `OCCO`, the Potency result is “inactive”.
With `CC(CCC(=O)O)(c1ccc(O)cc1)c1ccc(O)cc1`, the Potency entry is “inactive”.
`COc1ccc(OC)c(C(O)CNC(=O)CN)c1` (configuration not stated): the Potency entry was “inactive”.
For the compound `CCCc1c(OCCCCc2nn[nH]n2)ccc(C(C)=O)c1O`, the Potency was 8.71 µM (active).
The same measure, in the same setting: the result for `O=[N+]([O-])c1ccc2c(c1)Cc1ccccc1-2` reads “inactive”; that for `CC1=CCC(C(C)(C)O)CC1` (configuration not stated), “inactive”.
Still for that read-out and setting: the value for `CC(C)Oc1ccc2c(=O)c(-c3ccccc3)coc2c1` was “inactive”.
Regarding `O=C1c2cccc(O)c2C(=O)c2c(O)cccc21`, the Potency entry was “inactive”.
`Cc1c(OCC(F)(F)F)ccnc1CS(=O)c1nc2ccccc2[nH]1` (configuration not stated): the Potency result was “inactive”.
Still for that read-out and setting: the result for `C[Si](C)(C)O[Si](C)(C)C` reads “inactive”; that for `c1cc(-c2ccncc2)ccn1`, “inactive”; that for `CCCCC(CC)COC(=O)c1ccc(N(C)C)cc1` (configuration not stated), “inactive”.
As for `CC(=O)c1ccccn1`, the Potency entry was “inactive”.
Consider `CCCCCCCCCCCO`, for which the Potency entry is “inactive”.
For the compound `CC(C)OC=O`, the Potency result was “inactive”.
In the case of `COc1ccccc1/C=C/C=O`, the Potency entry was “inactive”.
Take `O=C(c1ccccc1)c1ccccc1O`: the Potency entry was “inactive”.
Consider `CCOCCOCCO`, for which the Potency entry was “inactive”.
With `COc1ccc(C(=O)CC(=O)c2ccc(C(C)(C)C)cc2)cc1`, the Potency result was “inactive”.
As to `CNCCCC12CCC(c3ccccc31)c1ccccc12`, the Potency is 13.3 µM (active).
Still for that read-out and setting: the value for `Nc1ccc(S(=O)(=O)Nc2cnc3ccccc3n2)cc1` was “inactive”.
Take `Cc1ncc[nH]1`: the Potency result was “inactive”.
In the case of `Brc1cc(Oc2cc(Br)c(Br)c(Br)c2Br)c(Br)c(Br)c1Br`, the Potency result is “inactive”.

System in another test: not listed separately
Nature of the test: qHTS assay to identify small molecule antagonists of the peroxisome proliferator-activated receptor gamma (PPARg) signaling pathway - cell viability counter screen (AID 743194; active means well fitted cell-killing curve with a large enough effect in the repeat runs; further: nearly all actives have a fitted effect of over 55% in size). Conditions: PPARg-bla HEK293H viability, CellTiter-Glo luminescence, 17 h, co-treated with 50 nM rosiglitazone; series mostly up to 62.6 µM. A digest of the protocol:
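Cytotoxicity counter screen in PPARg-bla HEK293H cells, same wells as reporter assay. Compounds plus 50 nM rosiglitazone (final) for 17 h at 37 C, then viability read by CellTiter-Glo luminescence.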
Regarding `CC(C)(C)NC(=O)[C@H]1CC[C@H]2[C@@H]3CC[C@H]4NC(=O)C=C[C@]4(C)[C@H]3CC[C@]12C`, the Potency entry was “inactive”.
As to `O=C1c2cccc(O)c2C(=O)c2c(O)cccc21`, the Potency entry was “inactive”.
Turning to `CC(C)=CCC/C(C)=C\CO`, the Potency entry is “inactive”.
Still for that read-out and setting: the value for `O=CCc1ccccc1` was “inactive”; that for `c1ccc2sc(SSN3CCOCC3)nc2c1` was “inactive”.
In the case of `c1cc(-c2ccncc2)ccn1`, the Potency entry was “inactive”.
Same read-out and setting: the value for `CC(C)=CCCC(C)CCO` (configuration not stated) was “inactive”; that for `c1ccc2cc(Nc3ccc(Nc4ccc5ccccc5c4)cc3)ccc2c1` was “inactive”; that for `C#C[C@]1(O)CC[C@H]2[C@@H]3CCC4=Cc5oncc5C[C@]4(C)[C@H]3CC[C@@]21C` was 54.9 µM (active).
As to `O=C(O)c1ccccc1Nc1cccc(C(F)(F)F)c1`, the Potency result is “inactive”.
On to `O=CCCCC=O`, for which the Potency entry was “inactive”.
With `Nc1ccccc1N`, the Potency entry was “inactive”.
Consider `C[C@]12CC[C@H]3[C@@H](CCC4=CC(=O)CC[C@@]43C)[C@@H]1CC[C@@H]2C(=O)CO`, for which the Potency entry is “inactive”.
Still for that read-out and setting: the value for `CNCCCC12CCC(c3ccccc31)c1ccccc12` was 54.9 µM (active); that for `Brc1cc(Oc2cc(Br)c(Br)c(Br)c2Br)c(Br)c(Br)c1Br` was “inactive”.

System in another test: not listed separately
The test is described as follows: qHTS assay for small molecule agonists of the antioxidant response element (ARE) signaling pathway (AID 743202; active means well fitted activation curve with a large enough effect in the signal ratio in the repeat runs, not every such curve was filed as active; the % refers to the signal ratio). To be noted: HepG2 ARE-bla reporter, beta-lactamase FRET, 16 h; series mostly up to 73.3 µM. A digest of the protocol: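 HepG2 ARE-bla cells; 16 h treatment at 37 C; FRET-based beta-lactamase fluorescence read after 2 h substrate incubation at room temperature.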
(qHTS replaces the single test concentration by a dilution series.)
In the case of `CCCCOCCOCCO`, the Potency result is “inactive”.
For the compound `CC(C)(C)NC(=O)[C@H]1CC[C@H]2[C@@H]3CC[C@H]4NC(=O)C=C[C@]4(C)[C@H]3CC[C@]12C`, the Potency is 53.9 µM (active).
In the case of `O=c1oc(=O)c2cc3c(=O)oc(=O)c3cc12`, the Potency is 2.73 µM (active).
With `CN1C(C(=O)Nc2ccccn2)=C(O)c2ccccc2S1(=O)=O`, the Potency result was “inactive”.
Same read-out and setting: the result for `OCCO` reads “inactive”; that for `CC(CCC(=O)O)(c1ccc(O)cc1)c1ccc(O)cc1`, “inactive”; that for `COc1ccc(OC)c(C(O)CNC(=O)CN)c1` (configuration not stated), “inactive”.
As to `O=[N+]([O-])c1ccc2c(c1)Cc1ccccc1-2`, the Potency is 61.1 µM (active).
Take `CC1=CCC(C(C)(C)O)CC1` (configuration not stated): the Potency entry is “inactive”.
Consider `CC(C)=CCC/C(C)=C\CO`, for which the Potency result was “inactive”.
Consider `Cc1c(OCC(F)(F)F)ccnc1CS(=O)c1nc2ccccc2[nH]1` (configuration not stated), for which the Potency was 8.41 µM (active).
Regarding `C[Si](C)(C)O[Si](C)(C)C`, the Potency result is “inactive”.
Regarding `CC(=O)O[C@]1(C(C)=O)CC[C@H]2[C@@H]3C=C(Cl)C4=CC(=O)[C@@H]5C[C@@H]5[C@]4(C)[C@H]3CC[C@@]21C`, the Potency is 30.6 µM (active).
Regarding `CC(C)=CCCC(C)CCO` (configuration not stated), the Potency entry is “inactive”.
Regarding `CCCC(=O)O`, the Potency entry is “inactive”.
Consider `c1ccc2cc(Nc3ccc(Nc4ccc5ccccc5c4)cc3)ccc2c1`, for which the Potency result is “inactive”.
In the case of `CCCCC(CC)COC(=O)c1ccc(N(C)C)cc1` (configuration not stated), the Potency result was “inactive”.
Still for that read-out and setting: the value for `CC(=O)c1ccccn1` was “inactive”; that for `CCCCCCCCCCCO` was “inactive”.
With `CC(C)OC=O`, the Potency entry was “inactive”.
Consider `COc1ccccc1/C=C/C=O`, for which the Potency entry was “inactive”.
Take `O=C(O)c1ccccc1Nc1cccc(C(F)(F)F)c1`: the Potency was 54.5 µM (active).
On to `O=CCCCC=O`, for which the Potency was 52.5 µM (active) and inactive.
Take `O=C(c1ccccc1)c1ccccc1O`: the Potency entry is “inactive”.
On to `CCOCCOCCO`, for which the Potency result is “inactive”.
`Nc1ccccc1N`: the Potency is 0.788 µM (active).
On to `COc1ccc(C(=O)CC(=O)c2ccc(C(C)(C)C)cc2)cc1`, for which the Potency entry is “inactive”.
With `Nc1ccc(S(=O)(=O)Nc2cnc3ccccc3n2)cc1`, the Potency entry is “inactive”.
For `Cc1ncc[nH]1`, the Potency entry was “inactive”.

System in a further test: not listed separately
The test is described as follows: qHTS assay for small molecule agonists of the antioxidant response element (ARE) signaling pathway - cell viability counter screen (AID 743203). Further: nearly all actives have a fitted effect of over 55% in size. To be noted: ARE-bla HepG2 viability, CellTiter-Glo luminescence, 16 h; series mostly up to 73.3 µM. In outline: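 Viability counter screen: CellTiter-Glo luminescence, read after 30 min at room temperature, in ARE-bla HepG2 wells. Compound exposure lasted 16 h at 37C/5% CO2, following a 5 h pre-incubation of the cells after plating.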
As for `CCCCOCCOCCO`, the Potency result was “inactive”.
Regarding `CC(C)(C)NC(=O)[C@H]1CC[C@H]2[C@@H]3CC[C@H]4NC(=O)C=C[C@]4(C)[C@H]3CC[C@]12C`, the Potency result is “inactive”.
Still for that read-out and setting: the value for `O=c1oc(=O)c2cc3c(=O)oc(=O)c3cc12` was “inactive”; that for `CN1C(C(=O)Nc2ccccn2)=C(O)c2ccccc2S1(=O)=O` was “inactive”; that for `OCCO` was “inactive”.
As for `CC(CCC(=O)O)(c1ccc(O)cc1)c1ccc(O)cc1`, the Potency entry is “inactive”.
For `COc1ccc(OC)c(C(O)CNC(=O)CN)c1` (configuration not stated), the Potency result is “inactive”.
On the same count and under the same terms, the value for `CCCc1c(OCCCCc2nn[nH]n2)ccc(C(C)=O)c1O` was “inactive”; that for `O=[N+]([O-])c1ccc2c(c1)Cc1ccccc1-2` was “inactive”.
In the case of `CC1=CCC(C(C)(C)O)CC1` (configuration not stated), the Potency entry was “inactive”.
Still for that read-out and setting: the value for `CC(C)Oc1ccc2c(=O)c(-c3ccccc3)coc2c1` was “inactive”.
With `O=C1c2cccc(O)c2C(=O)c2c(O)cccc21`, the Potency entry is “inactive”.
On the same count and under the same terms, the value for `CC(C)=CCC/C(C)=C\CO` was “inactive”; that for `Cc1c(OCC(F)(F)F)ccnc1CS(=O)c1nc2ccccc2[nH]1` (configuration not stated) was “inactive”.
For `C[Si](C)(C)O[Si](C)(C)C`, the Potency result is “inactive”.
On to `CC(=O)O[C@]1(C(C)=O)CC[C@H]2[C@@H]3C=C(Cl)C4=CC(=O)[C@@H]5C[C@@H]5[C@]4(C)[C@H]3CC[C@@]21C`, for which the Potency entry was “inactive”.
Same read-out and setting: the result for `O=CCc1ccccc1` reads “inactive”; that for `c1cc(-c2ccncc2)ccn1`, “inactive”.
With `CC(C)=CCCC(C)CCO` (configuration not stated), the Potency result is “inactive”.
`CCCC(=O)O`: the Potency result was “inactive”.
As for `c1ccc2cc(Nc3ccc(Nc4ccc5ccccc5c4)cc3)ccc2c1`, the Potency result was “inactive”.
Turning to `CCCCC(CC)COC(=O)c1ccc(N(C)C)cc1` (configuration not stated), the Potency entry was “inactive”.
On the same count and under the same terms, the result for `CC(=O)c1ccccn1` reads “inactive”; that for `CCCCCCCCCCCO`, “inactive and 61.1 µM (active)”; that for `CC(C)OC=O`, “inactive”.
As for `COc1ccccc1/C=C/C=O`, the Potency result is “inactive”.
As for `O=C(O)c1ccccc1Nc1cccc(C(F)(F)F)c1`, the Potency entry was “inactive”.
Consider `O=CCCCC=O`, for which the Potency result is “inactive”.
Consider `O=C(c1ccccc1)c1ccccc1O`, for which the Potency result is “inactive”.
Regarding `CCOCCOCCO`, the Potency entry is “inactive”.
As to `Nc1ccccc1N`, the Potency entry was “inactive”.
On the same count and under the same terms, the value for `COc1ccc(C(=O)CC(=O)c2ccc(C(C)(C)C)cc2)cc1` was “inactive”.
With `C[C@]12CC[C@H]3[C@@H](CCC4=CC(=O)CC[C@@]43C)[C@@H]1CC[C@@H]2C(=O)CO`, the Potency result was “inactive”.
For `CNCCCC12CCC(c3ccccc31)c1ccccc12`, the Potency was 19.3 µM (active).
On to `Nc1ccc(S(=O)(=O)Nc2cnc3ccccc3n2)cc1`, for which the Potency result is “inactive”.
The same measure, in the same setting: the result for `Cc1ncc[nH]1` reads “inactive”; that for `Brc1cc(Oc2cc(Br)c(Br)c(Br)c2Br)c(Br)c(Br)c1Br`, “inactive”.

(Values after PubChem BioAssay (Tox21).)
